An excerpt weighted towards active compounds, which were near 2.2% of everything screened.
KLF5 inhibitor = inhibitors of KLF5 expression; DLD-1 KLF5 promoter-luciferase reporter, luminescence; inhibition, % at 5 µM; 290,000 compounds, 0.23% hits; AID 1700;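 active = inhibition above a per-plate limit of that plate's mean compound inhibition plus 3 SD, cut at about 60% in these data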;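 also: 0% = DMSO wells and 100% = LY294002 at 200 µM; higher means less KLF5 promoter-driven luciferase light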
aSyn UTR inh = MLPCN primary screen, SNCA 5' untranslated region | alpha-synuclein 5'UTR reporter, inhibitor activity | inhibition, % (tested at 7.5 µM) | 300,000 compounds, 0.82% hits; in the data active = inhibition above about 60%;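 also: H4 neuroglioblastoma cells stably carrying SNCA 5'UTR luciferase fusion; 0% = DMSO wells and 100% = positive control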
BaF3 parental = counter-screen for JAK2V617F inhibitors: parental Ba/F3 viability inhibitors | CellTiter-Glo ATP luminescence | inhibition, % at 5.6 µM | 220,000 compounds, 1.1% hits | AID 1486;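 active = inhibition above a per-campaign cutoff, the mean inhibition of all tested compounds plus 3 SD, cut at about 27% in these data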;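 also: 0% = DMSO wells and 100% = JAK Inhibitor I control wells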
APP transl inh = APP translation inhibition; inhibition, % at 2 µM; AID 1285; SH-SY5Y APP 5'UTR-luciferase reporter, luminescence; 190,000 compounds, 0.82% hits;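 active = inhibition above a set limit, derived from the sample mean plus 3 SD, cut at about 45% in these data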
IEC-6 tox = counter-screen for KLF5 inhibitors: cytotoxicity in IEC-6 cells; IEC-6 cytotoxicity, luminescence viability; 290,000 compounds, 0.78% hits; inhibition, % at 5 µM; AID 1825; in the data active = inhibition above about 22%;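 also: 0% = plate median of test compound wells and 100% = cytotoxic reference compound wells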
Ba/F3 V617F tox = lowers viability of Ba/F3 cells expressing EpoR and JAK2V617F | ATP luminescence | inhibition, % at 5.6 µM | 220,000 compounds, 1.1% hits;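 active = inhibition above the campaign mean plus 3 SD over all tested compounds, cut at about 24% in these data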;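 also: cytokine-independent growth of Ba/F3 cells driven by EpoR plus mutant JAK2; 0% = DMSO-treated cells and 100% = JAK inhibitor I control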
* marks the source's active call; other numbers are inactive results; . = no result shown.

SMILES | KLF5 inhibitor | aSyn UTR inh | BaF3 parental | APP transl inh | IEC-6 tox | Ba/F3 V617F tox
Cc1ccc(-c2nn(-c3ccccc3)cc2CSC(=N)N)cc1 | -15 | 119* | 5 | -16 | 1 | 2
Oc1c(C(Nc2cccc(C(F)(F)F)c2)c2ccncc2)ccc2cccnc12 (stereo unspecified) | 7 | 82* | 4 | 14 | -1 | -1
COc1ccc(N(Cc2cc3cc(OC)ccc3[nH]c2=O)S(=O)(=O)c2ccc(NC(C)=O)cc2)cc1 | 28 | 93* | . | . | 3 | .
COc1cc(C(=O)N/N=C(\C)c2ccc3c(c2)OCO3)cc(OC)c1OC | 31 | 11 | 72* | 91* | 89* | 73*
COc1cc(OC)cc(C(=O)N/N=C/c2ccc(OC)c(COc3ccc4ccccc4c3)c2)c1 | 4 | 5 | 5 | 56* | 5 | 2
COc1ccc(NC(=O)CCS(=O)(=O)c2ccccc2Cl)cc1S(=O)(=O)Nc1ccc(Cl)cc1 | -6 | -20 | 69* | -4 | 10 | 16
CN(C)CC/C=C1\c2ccc(F)cc2Sc2cc(F)c(Cl)cc21 | . | 103* | . | . | . | .
Nc1nnn(CC(=O)N/N=C/c2cccc3ccccc23)n1 | -3 | -4 | 9 | 62* | 7 | 9
CCN(CC)CCNC(=O)c1cc2c(=O)n(CC)c3ccccc3c2s1 | -49 | -125 | . | . | 18 | .
CC(=O)NC(c1ccco1)c1ccc2cccnc2c1O (stereo unspecified) | 28 | 77* | 8 | 55* | 18 | 9
Cc1onc(-c2ccccc2Cl)c1C(=O)OCN1C(=O)c2ccccc2C1=O | -30 | 3 | 95* | -1 | 6 | 4
CNc1ccccc1C(C)(C)c1cc(-c2cccc(OC)c2)no1 | -19 | 16 | 56* | 3 | -1 | 48*
CN(C)S(=O)(=O)N(CC(=O)Nc1ccc(F)c(F)c1)c1ccccc1 | -58 | -4 | 0 | 59* | -4 | -8
CCCC(=O)NC(c1ccccc1Cl)c1c(O)ccc2ccccc12 (stereo unspecified) | -14 | 6 | 9 | -11 | -4 | 6
Cc1[nH]c2ccc(C(=O)NCCN3CCOCC3)cc2c1C | -12 | -17 | . | . | 0 | .
Nc1nc(-c2ccc(Cl)cc2)nn1C(=O)c1cccs1 | -16 | -36 | 3 | 1 | 10 | 1
CC1CN(C(=O)COC(=O)c2ccccc2O)CC(C)O1 (stereo unspecified) | -12 | 2 | . | . | -7 | .
Cc1cc(N2CCN(C(c3ccccc3)c3ccccc3)CC2)n2ncnc2n1 | -12 | -30 | -1 | 2 | -1 | -3
c1ccc(C[n+]2cccc3c4ccccc4ccc32)cc1 | 6 | -17 | 79* | 2 | 3 | 97*
N=c1ccn(Cc2cccc(Cl)c2)cc1 | 6 | 34 | 66* | -6 | 5 | 88*
CC1(C)C2CCC1(C)C(OCC[N+](C)(C)CC(=O)OC1CCCCC1)C2 (stereo unspecified) | 7 | 4 | 83* | 10 | 2 | 100*
CCN1CCN(C(=O)CN2C(=O)COc3ccc(C)cc32)CC1 | -13 | 16 | . | . | 2 | .
COc1ccc(C2=NN(C(=O)CSc3nc4ccccc4s3)C(c3ccc(F)cc3)C2)cc1 (stereo unspecified) | 6 | -21 | -3 | 81* | -2 | -7
CC(C)OC(=O)CSc1nc(Cc2cccs2)nc2ccccc12 | -2 | 4 | 4 | -1 | -11 | -2
COc1ccc(-c2csc3ncnc(N4CCN(c5ccc(OC)cc5)CC4)c23)cc1 | -7 | -3 | . | . | 2 | .
SMILES | KLF5 inhibitor | aSyn UTR inh | BaF3 parental | APP transl inh | IEC-6 tox | Ba/F3 V617F tox
COC(=O)c1cc(CSc2nc3ccccc3c(=O)n2C)oc1C | -1 | -19 | . | . | -6 | .
O=C(O)c1ccccc1C(=O)c1ccc(-c2ccccc2)cc1 | -77 | -5 | . | . | -3 | .
CC(=O)/C=C/n1c(=S)oc2ccccc21 | -45 | -30 | 5 | 87* | 6 | 16
CN(C)c1ccc(CCc2ccc(N)cc2)cc1 | . | 84* | . | . | . | .
O=C(N/N=C/c1ccc(F)cc1)c1ccc(OCc2ccccc2)cc1 | -12 | 14 | 49* | . | -6 | 4
O=C(CCN=C1NS(=O)(=O)c2ccccc21)OCc1nnc(-c2ccccc2)o1 | . | -27 | . | . | . | .
O=c1cc2oc3cc(O)c(O)cc3c(-c3ccccc3[N+](=O)[O-])c-2cc1O | -4 | 71* | . | . | 12 | .
COc1cccc(/C=N/Nc2ccc(S(=O)(=O)O)cc2)c1O | -2 | -3 | 3 | -14 | 0 | -4
CC1=CN2C(=N)/C(=C/c3ccc([N+](=O)[O-])o3)C(=O)N=C2S1 | -16 | -56 | 7 | 48* | -21 | 2
CCOC(=O)C1CCN(C(=O)c2ccco2)CC1 | -4 | . | 5 | -7 | -2 | 3
CCOc1ccc(C(=O)N2CCC3(CC2)NCCc2[nH]cnc23)cc1 | -17 | 2 | . | . | -3 | .
C/C(=N\NC(=O)c1cccc2ccccc12)c1ccccn1 | 50 | 60 | . | . | 16 | .
COc1ccc(-c2noc(CCC(=O)NC3CCCCCC3)n2)cc1 | -15 | -15 | . | . | 4 | .
CCOc1cccc(/C=N/NC(=S)Nc2cc(S(=O)(=O)N3CCOCC3)ccc2N2CCOCC2)c1O | -3 | 81* | 3 | 54* | -1 | 0
CCOC(=O)N1CCN(c2ncnc3c2[nH]c2ccc(OC)cc23)CC1 | -41 | 0 | 9 | -6 | 6 | 4
CCN(CC)CCN(C(=O)c1ccc2c(c1)CCCC2)c1nc2c(C)cccc2s1 | -19 | 20 | . | . | 5 | .
O=C1CNC(=S)N1Cc1ccc(F)cc1 | 6 | -17 | . | . | -3 | .
COc1ccc(-c2noc(CCCC(=O)NC3CCCC3)n2)cc1 | -18 | 62* | . | . | 8 | .
Cc1cc(C)c(NS(=O)(=O)c2cccc3cccnc23)c(C)c1 | -25 | -38 | -2 | 12 | -1 | -1
COc1ccccc1NC(=O)c1cc(S(=O)(=O)N2CCCC2)cn1C | -2 | 2 | . | . | 2 | .
Nc1c(S(=O)(=O)c2cccc(Cl)c2)c2nc3ccccc3nc2n1/N=C/c1ccc(O)c(O)c1 | 23 | 89* | 6 | 2 | 4 | 1
Cc1cc(C(=O)N/N=C\c2cc(C(C)(C)C)ccc2O)n[nH]1 | 21 | 75* | . | . | 9 | .
CSCCC(NC(=O)COc1ccccc1)C(=O)N1CCN(c2ccccc2O)CC1 (stereo unspecified) | . | 1 | . | . | . | .
N#Cc1ccccc1CSCCNC(=O)Cc1c(F)cccc1Cl | -26 | -28 | . | . | -5 | .
CCOc1ccc(N2CC(=O)N(c3ccc(OCC)cc3)CC2=O)cc1 | 17 | 9 | 93* | 3 | 0 | -1
O=C(CCCN1C(=O)/C(=C/c2ccccc2Cl)SC1=S)Nc1cccnc1 | 23 | -49 | . | . | -2 | .

Screening results (PubChem)
